# Bioassay records (PubChem BioAssay)
# Only some compounds are listed: those with a hit (about 4% of all), similar ones and a draw of the others.
# HIF-2a block – HIF-2a reporter inhibitors, primary screen, luminescence, 786-0 RCC cells. 786-0 RCC cells HIF-2a reporter, luciferase luminescence, overnight. inhibition, % at 18.8 µM. 0.72% of 360,000 active. AID 624352, 2012;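 active = inhibition of the luminescence signal of 40% or more relative to plate controls, in a single-dose primary screen at 18.75 µM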
# TROY signal inh – inhibitors of TROY-driven NF-kB signaling, primary screen, Q293 LMP1-TROYcd cells, NF-kB luciferase, uHTS; Q293 LMP1-TROYcd NF-kB luciferase reporter, 4 h; inhibition, % at 10 µM; 0.98% of 360,000 active;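 active = compounds whose plate-normalised and pattern-corrected inhibition of the luciferase reporter signal at the single screening dose is 50% or more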
# CF NFkB inh – inhibitors of PAF-induced NF-kB signaling, primary screen, cell-based, GFP fluorescence, uHTS; KKLEB NF-kB-GFP reporter, GFP fluorescence overnight; inhibition, % at 5 µM; 0.86% of 360,000 active;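 active = at least 50% inhibition at 5 µM, scaled per plate between neutral and stimulator controls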;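 note: PAF is a Pseudomonas aeruginosa culture filtrate used as stimulus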
# KKLEB tox – cytotoxicity in KKLEB CF airway cells, primary screen, cytotoxicity control for CF NF-kB inhibitor project, cell-based, uHTS, fluorescence assay plates. activity change (cytotoxicity), % at 5 µM. KKLEB CF airway cells viability, ATPlite luminescence, overnight; stronger effect = lower value; cells stimulated with P. aeruginosa culture filtrate. 0.36% of 360,000 active. AID 602141, 2011;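 active = corrected activity change at or below -50% at 5 µM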
# TWEAK Fn14 block – inhibitors of TWEAK-Fn14 signaling, primary screen, luciferase reporter cells, uHTS. TWEAK-stimulated Fn14 reporter cells, luciferase luminescence, 8 h. 2% of 360,000 active. inhibition, % at 10 µM; in the data active = inhibition above about 50%
# Peg3 promoter – Peg3 promoter-driven luciferase inhibitors, primary screen, cell-based, HeLa, luciferase luminescence. HeLa PEG-Prom luciferase reporter, overnight. inhibition, % at 20 µM. 1.7% of 360,000 active;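 active = inhibition of at least 50% at 20 µM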
# Hits are given with their value; - = inactive; . = no result given.
SMILES,HIF-2a block,TROY signal inh,CF NFkB inh,KKLEB tox,TWEAK Fn14 block,Peg3 promoter
C=CCOc1ccc(-c2nc3c(c(=O)[nH]c(=O)n3CCCC)n2C)cc1Br,-,-,-,-,-,-
CC(C)=CCC/C(C)=C/CNC(=O)CC1C[C@H](C(=O)N(C(C)C)C(C)C)[C@@]2(C)c3[nH]c4ccccc4c3CCN2C1=O (some centres undefined),-,-,-,-,-,89.3
CC(=O)c1c(C)[nH]c(C(=O)Nc2nc(C)cs2)c1C,-,65,-,-,94,-
NC1=CC(=O)C(=O)c2ccccc21,-,-,68.4,-,-,55.0
CC[n+]1c(/C=C/N(C)c2ccccc2)n(-c2ccccc2)c2ccc(-c3nc4ccccc4s3)cc21,91.3,63.8,92.1,-94.6,106.7,112.2
CCCN(CCC)c1nc(-c2ccccn2)nc2ccccc12,-,-,-,-,-,52
CN1CCN(c2ccc(S(=O)(=O)N3CCCCC3)cc2NC(=O)COc2cccc(Cl)c2)CC1,-,-,-,-,-,-
COc1ccc(-c2cnc3c(NC(C)=O)cc(-c4ccc(C(=O)NC5CC5)cc4)cn23)cc1OC,-,-,-,-,-,-
O=C(COC(=O)Cc1ccsc1)Nc1ccc(Cl)cc1F,-,-,-,-,-,-
COCC(C)N1C(=O)Cc2c1nc(N)c1c(N)nc(N3CCN(c4ccccc4F)CC3)c(C#N)c21 (centres undefined),-,-,-,-,-,55.2
COc1ccc(C(=O)Cn2c(C)nc([N+](=O)[O-])c2Br)cc1,-,-,-,-,50.1,-
Cc1ccc(N/N=C(\C#N)C(N)=S)cc1C,-,57.6,67.1,-,62.2,-
O=C(N=Nc1c(O)[nH]c2ccccc12)Nc1ccccc1,-,-,-,-,-,-
CC(C)NC(=O)c1cc(C2CCCCN2S(=O)(=O)c2cccs2)on1 (centres undefined),-,-,-,-,-,-
Cc1c(C)c2ccc(OCC(=O)Nc3ccccn3)cc2oc1=O,-,-,-,-,81.7,-
O[C@@H]1CN(Cc2cccs2)[C@@H](c2ccccc2)C[C@H]1n1cc(-c2ccc(F)cc2)nn1,-,-,-,-,-,-
O=C(Nc1ccc(OC(F)(F)F)cc1)Nc1cccc([N+](=O)[O-])c1,-,-,65.7,-65.4,56.4,55.3
CCCCn1c(N)c(N(CCC(C)C)C(=O)C2CCCN(C(=O)c3ccc(Cl)cc3)C2)c(=O)[nH]c1=O (centres undefined),-,-,-,-,-,-
Cc1ccc(C2=C(O)C(=O)C(c3ccc(C)cc3)=C(O)C2=O)cc1,-,-,55.6,-,-,-
COc1ccc(-c2cnc3c(NC=O)cc(-c4ccccc4)cn23)cc1OC,-,-,-,-,-,-
O=C(NCCCl)NNc1c(Cl)cc(Cl)cc1Cl,-,72,-,-,51,-
COc1cc(/C=C/C2=NNC(=O)CC2)cc(OC)c1OC,-,-,-,-,-,61
CC(C)(C)c1ccc(CC(=O)N2CCC2(C)C(=O)NS(=O)(=O)c2ccccc2)cc1 (centres undefined),-,-,-,-,-,-
Cc1cc(-c2nn3c(C)nnc3s2)ccc1NC(=O)C(C)(C)C,-,-,-,-,52.2,-
C#CCNC(=O)C[C@@H]1C[C@@]2(C(=O)OC)CC(C)(C)CC=C2N(Cc2ccccc2)C1=O,-,.,.,.,.,.
SMILES,HIF-2a block,TROY signal inh,CF NFkB inh,KKLEB tox,TWEAK Fn14 block,Peg3 promoter
Cc1ccc(C(C#N)c2ccc3c(C(F)(F)F)cc(C(F)(F)F)nc3n2)cc1 (centres undefined),-,-,-,-,50,-
N#CCCN(C(=O)Nc1ccc(Cl)cc1)c1ccccc1,-,-,-,-,85.8,-
C=CCN1C(=O)C(CC(=O)Nc2ccc(OCCC)cc2)N(CCCN2CCN(Cc3ccccc3)CC2)C1=S (centres undefined),-,-,-,-,-,52.1
COc1ccc(/C=C2/SC(=S)N(CCCC(=O)Nc3ccc(O)cc3)C2=O)cc1OC,42,-,-,-,-,-
CC(C)c1onc(C(=O)N2CCN(C(c3ccccc3)c3ccccc3)CC2)c1[N+](=O)[O-],-,-,50.5,-,-,-
O=C(Nc1ccn(C2CCC(CO)O2)c(=O)n1)c1ccccc1 (centres undefined),-,-,-,-,-,-
CC1CCN(C(=O)COC(=O)c2c[nH]c3ccccc23)CC1,-,-,-,-,-,-
CCOc1cc(/C=N/NC(=O)COc2ccc(Cl)cc2)ccc1OS(=O)(=O)c1ccccc1,-,-,-,-,53.7,-
Cc1noc2ncnc(Sc3ccc(Br)cc3)c12,-,63.7,-,-,66.2,99.0
COc1cc(NC(=O)c2ccccc2)c(OC)cc1NC(C)=O,-,-,-,-,-,-
CCc1ccc([C@@H]2C[C@H]3[C@@H](CN2S(=O)(=O)c2ccc(C)cc2)C(=O)C[C@@H](c2ccc(Cl)cc2)N3S(=O)(=O)c2ccccc2C)cc1,-,-,-,-,-,-
CNC(=O)c1[nH]cnc1C(=O)Nc1cccc(Cl)c1,-,-,-,-,-,-
COc1cc(C(=O)N/N=C/c2ccc(OC(=O)c3ccccc3Cl)cc2)ccc1O,-,52.5,-,-,-,-
CCOC(=O)[C@]12CCCC=C1N(Cc1ccc(Cl)cc1Cl)C(=O)[C@H](CC(=O)NCc1cccc3ccccc13)C2,-,-,.,.,-,.
CCOC(=O)c1sc(N(Cc2ccccc2)C(=O)CCl)nc1C,-,-,65.1,-,-,63.2
Cc1ccsc1/C=C/c1ccc2ccccc2n1,-,-,-,-,52,-
CCc1nc2ccc(C(=O)Nc3cccc(OC)c3)cn2c1N(CC)CCOC,-,-,-,-,-,-
O=[N+]([O-])c1ccc(/C=N/Nc2ccnc3cc(Cl)ccc23)o1,-,-,-,-,-,93
CCCCC[C@@H](C)N1C[C@@H](COCc2ccccc2)Oc2cc(N3CC[C@@H](N(C)C)C3)ccc2S1(=O)=O,-,-,.,.,-,.
COc1cccc(CNC(=O)c2ccccc2-c2ccccc2)c1,-,-,-,-,-,-
Cc1c(/C(O)=C2\C(=O)C(=O)N(CCCN(C)C)C2c2ccccc2)cnn1-c1ccccc1 (centres undefined),-,86,-,-,82,-
O=C(N/N=C/c1cc([N+](=O)[O-])ccc1N1CCNCC1)c1ccc([N+](=O)[O-])cc1,-,-,-,-,-,103
